Where “and” joins values, the source holds several entries; their conditions need not be identical. Equal values may be shown once. Results filed as inconclusive are left out. Where a structure was tested more than once in an assay, its records may differ in their call. Calls of active or inactive are those of the source. How the source made its calls: active means hit-call score of the fitted dose curve at least 0.9, where 1 is the maximum; inconclusive means response in the unintended direction; inactive means score below 0.9.

Sequence of Estrogen receptor beta (Homo sapiens) (Q92731 whole entry, looked up, the tested form may be a part): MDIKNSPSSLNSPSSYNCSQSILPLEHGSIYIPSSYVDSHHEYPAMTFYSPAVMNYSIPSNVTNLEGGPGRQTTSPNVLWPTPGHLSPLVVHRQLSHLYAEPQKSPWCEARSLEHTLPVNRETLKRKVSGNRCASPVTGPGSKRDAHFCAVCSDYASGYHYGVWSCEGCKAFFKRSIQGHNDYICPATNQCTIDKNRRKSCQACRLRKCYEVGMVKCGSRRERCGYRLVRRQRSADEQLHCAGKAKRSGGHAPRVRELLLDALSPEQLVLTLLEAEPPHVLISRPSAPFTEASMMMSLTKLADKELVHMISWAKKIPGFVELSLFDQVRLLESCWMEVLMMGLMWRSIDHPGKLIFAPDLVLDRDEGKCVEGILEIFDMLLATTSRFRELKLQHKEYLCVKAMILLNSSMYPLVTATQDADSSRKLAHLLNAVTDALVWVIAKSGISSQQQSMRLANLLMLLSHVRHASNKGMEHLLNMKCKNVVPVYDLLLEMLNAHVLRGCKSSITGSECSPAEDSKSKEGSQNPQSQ

The test deals with Estrogen receptor beta (Homo sapiens) (UniProt Q92731). As to the kind of experiment: OT_ER_ERbERb_0480: Odyssey Thera (OT) 8-hour HEK293T Protein-Complementation Assay for Estrogen Receptor-beta/-beta Homodimer (AID 2283357). The method, then:
OT_ER_ERbERb_0480 is a cell-based assay that uses HEK293T, a human kidney cell line, with measurements taken at 8 hours after chemical dosing in a 384-well plate.OT_ER_ERbERb_0480 is one of one assay component(s) measured or calculated from the OT_ER_ERbERb_0480 assay. It is designed to make measurements of protein fragment complementation, a form of binding reporter, as detected with fluorescence intensity signals by Protein-fragment Complementation technology.Data from the assay component OT_ER_ERbERb_0480 was analyzed into 1 assay endpoint. This assay endpoint, OT_ER_ERbERb_0480, was analyzed in the positive analysis fitting direction relative to DMSO as the negative control and baseline of activity. Using a type of binding reporter, measures of receptor for gain-of-signal activity can be used to understand the binding at the pathway-level as they relate to the gene ESR2. Furthermore, this assay endpoint can be referred to as a primary readout, because the performed assay has only produced 1 assay endpoint. To generalize the intended target to other relatable targets, this assay endpoint is annotated to the nuclear receptor intended target family, where the subfamily is steroidal.
Protein-fragment complementation assay, or PCA, is a method for the identification and quantification of protein-protein interactions. In the PCA, the proteins of interest ("bait" and "prey") are each covalently linked to fragments of a third protein (e.g. DHFR, which acts as a "reporter"). Interaction between the bait and the prey proteins brings the fragments of the reporter protein in close proximity to allow them to form a functional reporter protein whose activity can be measured. The OT ER beta / ER beta assay is a homodimer PCA of the ligand binding domain (LBD; amino acids 310-547) of human ER beta stably expressed in HEK293T cells. […] Cells are fixed in 4 percent formaldehyde and stained with Draq5 (BioStatus) to identify cells prior to signal detection. Fluorescent signal in the basal state of the assay is very low and is primarily punctuate and cytoplasmic. Modulation of this assay is quantified as an increase in mean fluorescence intensity in the nucleus (for agonists) or in the nucleus and cytoplasm (antagonists) relative to vehicle controls, and can be quantified on a high content imaging device or a laser scanning cytometer. The latter instrument is favored for this assay because of the rapid mode of data acquisition, the ability to acquire data from the entire cell population in a well (as opposed to a fraction of the well on the high content devices) and the larger dynamic range typically achieved with this instrument. To assess sensitivity of the ER beta/ER beta LBD assay to ligand, cells were treated with the ER agonist 17- beta-estradiol (E2) in 10-point concentration- response format for 8 hours and monitored response on a laser scanning plate cytometer (Acumen eX3; TTP Lab Tech).
For orientation: AC50 means the concentration at which the activity in the assay is half-maximal. With `Oc1ccc(Cl)cc1Cl`, the concentration at half-maximal activity (AC50) was 50 µM (active).
For the compound `Nc1ccc(-c2ccc(N)cc2)cc1`, the result was inactive.
As to `ClC1=C(Cl)[C@]2(Cl)[C@@H]3[C@@H](Cl)[C@H]4O[C@H]4[C@@H]3C1(Cl)C2(Cl)Cl`, the AC50 was 13.8 µM (active).
Regarding `O=C(NC(=O)c1c(F)cccc1F)Nc1cc(Cl)c(OC(F)(F)C(F)F)c(Cl)c1`, the outcome was inactive.
Take `C=CC(=O)NCNC(=O)C=C`: the compound was classed as inactive.
With `O=C(O)C(F)(F)C(F)(F)C(F)(F)C(F)(F)C(F)(F)F`, the outcome was inactive.
On the same count and under the same terms, under `OCC(O)CO` stands “inactive”; under `CC(C)(O)C(=O)Nc1ccc([N+](=O)[O-])c(C(F)(F)F)c1`, “inactive”; under `CCCCCCCCOC(=O)c1ccccc1C(=O)OCCCCCCCC`, “inactive”.
On the same count and under the same terms, to `CCOC(=O)C(O)(c1ccc(Cl)cc1)c1ccc(Cl)cc1` belongs “inactive”; to `CC(C)C(=O)OCC(C)(C)C(OC(=O)C(C)C)C(C)C` (configuration not stated), “inactive”.
In the case of `CCC(=O)O[C@H]1CC[C@H]2[C@@H]3CCC4=CC(=O)CC[C@]4(C)[C@H]3CC[C@]12C`, the half-maximal activity concentration (AC50) was 12.2 µM (active) and 4.06 µM (active) and 12.3 µM (active); the outcome was inactive.
`c1ccc(-c2ccccc2)cc1`: the compound was called inactive.
In the case of `Cc1cc(O)ccc1Cl`, the AC50 is 47 µM (active).
On the same count and under the same terms, to `CC(C)(c1ccccc1)c1ccc(O)cc1` belongs 1.8 µM (active) and 1.91 µM (active) and 2.14 µM (active).
As to `CN(C)CCO`, the compound was classed as inactive.
Turning to `CCCN(CCC)N=O`, the result was inactive.
Same read-out and setting: to `O=C(O)C(F)(F)C(F)(F)C(F)(F)C(F)(F)C(F)(F)C(F)(F)C(F)(F)C(F)(F)F` belongs “inactive”; to `CO/C=C(/C(=O)OC)c1ccccc1COc1cccc(C(F)(F)F)n1`, “inactive”.
For `COc1ccc(O)c(C(C)(C)C)c1`, the concentration at half-maximal activity (AC50) was 31.8 µM (active).
Take `CN(C)c1nc(=O)n(C2CCCCC2)c(=O)n1C`: the result was inactive.
On to `Clc1ccc(C(c2ccccc2Cl)C(Cl)(Cl)Cl)cc1` (configuration not stated), for which the concentration at half-maximal activity (AC50) was 2.09 µM (active) and 3.59 µM (active) and 1.83 µM (active).
As to `CCC(C)(CC)c1cc(NC(=O)c2c(OC)cccc2OC)on1`, the compound was classed as inactive.
`O=C(N[C@H]1CN2CCC1CC2)c1cc2ccoc2cn1`: the result was inactive.
Still for that read-out and setting: to `C1CC2OC2CC1C1CO1` (configuration not stated) belongs “inactive”; to `O=S(=O)(O)C(F)(F)C(F)(F)C(F)(F)C(F)(F)F`, “inactive”; to `CCC(C)c1cc([N+](=O)[O-])cc([N+](=O)[O-])c1O` (configuration not stated), “inactive”.
Still for that read-out and setting: under `Cc1ccc(O)c(C)c1` stands “inactive”; under `CCNc1nc(NC(C)C)nc(SC)n1`, “inactive”.
On to `CCCCCCCCCc1ccc(O)cc1`, for which the AC50 was 12.7 µM (active) and 12.4 µM (active).
`Nn1cnnc1`: the result was inactive.
As for `NS(=O)(=O)C(F)(F)C(F)(F)C(F)(F)C(F)(F)C(F)(F)C(F)(F)C(F)(F)C(F)(F)F`, the AC50 is 86.7 µM (active).
Regarding `Cc1cccc(C)c1N`, the outcome was inactive.
On the same count and under the same terms, under `Cc1ccccc1O` stands “inactive”; under `CC#Cc1cc(C)nc(Nc2ccccc2)n1`, “inactive”.
The same measure, in the same setting: under `C[C@]12CCC(=O)C=C1CC[C@@H]1[C@@H]2CC[C@]2(C)C(=O)CC[C@@H]12` stands “inactive”.

The values are drawn from PubChem BioAssay (EPA / NIEHS).
